From PubChem BioAssay AID1159580 (chemical genetic matrix, 2015)
Among all 5,500 compounds or so, about 2,000 (36%) were called active. Roughly 18% stayed inconclusive and do not appear here. Rule as the data show it: active = normalized growth mostly below about 0.91 (no sharp cut-off); inconclusive = no clear call, values can overlap the other calls; inactive = mostly above about 0.92. The list shows a part of the results.

Assay: chemical genetic growth profiling, strain panel (AID 1159580);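 also: tested at 20 µM; growth read once vehicle control cultures reached saturation at 30 °C; 1 = growth at the plate median or of vehicle wells; lower values mean less growth of the strain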
Conditions: growth OD

Measured: normalized growth

CCOc1ccc(NC(C)=O)cc1
inactive: S. cerevisiae deletion strains, locus YJR075W, strain HOC1, stronger effect = lower value 1.02 | S. cerevisiae deletion strains, locus YKL009W, strain mrt4, stronger effect = lower value 0.978 | S. cerevisiae deletion strains, locus YKL068W, stronger effect = lower value 0.976 | S. cerevisiae deletion strains, locus YKL085W, strain MDH1 (second series), stronger effect = lower value 0.985 | S. cerevisiae deletion strains, locus YKL085W, strain MDH1, stronger effect = lower value 0.985 | S. cerevisiae deletion strains, locus YKL160W, strain elf1, stronger effect = lower value 1.02 | S. cerevisiae deletion strains, locus YKL190W, strain CNB1, stronger effect = lower value 0.994 | S. cerevisiae deletion strains, locus YKR001C, strain vps1, stronger effect = lower value 0.98 | S. cerevisiae deletion strains, locus YKR026C, strain gcn3, stronger effect = lower value 1.01 | S. cerevisiae deletion strains, locus YKR091W, strain srl3, stronger effect = lower value 1.01 | S. cerevisiae deletion strains, locus YLL001W, strain dnm1, stronger effect = lower value 1.01 | S. cerevisiae deletion strains, locus YLL026W, stronger effect = lower value 1.01 | S. cerevisiae deletion strains, locus YLL041C, strain sdh2, stronger effect = lower value 1.02 | S. cerevisiae deletion strains, locus YLR027C, strain aat2, stronger effect = lower value 1.01 | S. cerevisiae deletion strains, locus YLR039C, strain RIC1, stronger effect = lower value 1.01 | S. cerevisiae deletion strains, locus YLR058C, strain SHM2, stronger effect = lower value 0.994 | S. cerevisiae deletion strains, locus YLR102C, strain apc9, stronger effect = lower value 0.976 | S. cerevisiae deletion strains, locus YLR113W, strain HOG1, stronger effect = lower value 0.997 | S. cerevisiae deletion strains, locus YLR221C, strain rsa3, stronger effect = lower value 0.999 | S. cerevisiae deletion strains, locus YLR258W, strain gsy2, stronger effect = lower value 1.02 | S. cerevisiae deletion strains, locus YLR262C, strain YPT6 (second series), stronger effect = lower value 1.03 | S. cerevisiae deletion strains, locus YLR262C, strain YPT6, stronger effect = lower value 0.999 | S. cerevisiae deletion strains, locus YLR268W, strain sec22, stronger effect = lower value 1.01 | S. cerevisiae deletion strains, locus YLR320W, strain mms22, stronger effect = lower value 1 | S. cerevisiae deletion strains, locus YLR330W, strain CHS5, stronger effect = lower value 0.993 | S. cerevisiae deletion strains, locus YLR342W, strain FKS1 (second series), stronger effect = lower value 0.957 | S. cerevisiae deletion strains, locus YLR342W, strain FKS1, stronger effect = lower value 1.03 | S. cerevisiae deletion strains, locus YLR357W, strain rsc2, stronger effect = lower value 1.01 | S. cerevisiae deletion strains, locus YLR370C, strain arc18, stronger effect = lower value 1.01 | S. cerevisiae deletion strains, locus YLR371W, strain rom2, stronger effect = lower value 0.962 | S. cerevisiae deletion strains, locus YLR384C, strain iki3, stronger effect = lower value 1.02 | S. cerevisiae deletion strains, locus YLR418C, strain cdc73, stronger effect = lower value 1 | S. cerevisiae deletion strains, locus YML016C, strain PPZ1, stronger effect = lower value 0.996 | S. cerevisiae deletion strains, locus YML032C, strain rad52, stronger effect = lower value 0.994 | S. cerevisiae deletion strains, locus YML120C, strain ndi1, stronger effect = lower value 1.02 | S. cerevisiae deletion strains, locus YML124C, strain tub3, stronger effect = lower value 0.99 | S. cerevisiae deletion strains, locus YMR058W, strain fet3, stronger effect = lower value 1.01 | S. cerevisiae deletion strains, locus YMR078C, strain ctf18, stronger effect = lower value 0.991 | S. cerevisiae deletion strains, locus YMR125W, strain sto1, stronger effect = lower value 1.02 | S. cerevisiae deletion strains, locus YMR129W, stronger effect = lower value 1.01 | S. cerevisiae deletion strains, locus YMR205C, strain PFK2, stronger effect = lower value 1.03 | S. cerevisiae deletion strains, locus YMR223W, strain ubp8, stronger effect = lower value 0.988 | S. cerevisiae deletion strains, locus YMR231W, strain pep5, stronger effect = lower value 1.01 | S. cerevisiae deletion strains, locus YMR263W, strain SAP30, stronger effect = lower value 1.01 | S. cerevisiae deletion strains, locus YMR307W, strain GAS1, stronger effect = lower value 0.978 | S. cerevisiae deletion strains, locus YNL067W, strain RPL9B, stronger effect = lower value 1.03 | S. cerevisiae deletion strains, locus YNL071W, strain lat1, stronger effect = lower value 1.01 | S. cerevisiae deletion strains, locus YNL128W, strain TEP1, stronger effect = lower value 1.02 | S. cerevisiae deletion strains, locus YNL153C, strain GIM3, stronger effect = lower value 1.01 | S. cerevisiae deletion strains, locus YNL183C, strain NPR1, stronger effect = lower value 0.995 | S. cerevisiae deletion strains, locus YNL209W, strain ssb2, stronger effect = lower value 1.02 | S. cerevisiae deletion strains, locus YNL233W, strain BNI4, stronger effect = lower value 1.01 | S. cerevisiae deletion strains, locus YNL248C, strain rpa49, stronger effect = lower value 1.02 | S. cerevisiae deletion strains, locus YNL250W, strain rad50, stronger effect = lower value 0.991 | S. cerevisiae deletion strains, locus YNL271C, strain bni1, stronger effect = lower value 0.972 | S. cerevisiae deletion strains, locus YNL298W, strain CLA4, stronger effect = lower value 0.989 | S. cerevisiae deletion strains, locus YNL307C, strain MCK1, stronger effect = lower value 0.991 | S. cerevisiae deletion strains, locus YNL322C, strain KRE1 (second series), stronger effect = lower value 1.01 | S. cerevisiae deletion strains, locus YNL322C, strain KRE1, stronger effect = lower value 1 | S. cerevisiae deletion strains, locus YNR049C, strain mso1, stronger effect = lower value 1.02 | S. cerevisiae deletion strains, locus YNR052C, strain pop2, stronger effect = lower value 0.987 | S. cerevisiae deletion strains, locus YOL006C, strain TOP1, stronger effect = lower value 1.15 | S. cerevisiae deletion strains, locus YOL012C, strain htz1 1.55 | S. cerevisiae deletion strains, locus YOL147C, strain pex11, stronger effect = lower value 0.993 | S. cerevisiae deletion strains, locus YOR001W, strain rrp6, stronger effect = lower value 1.02 | S. cerevisiae deletion strains, locus YOR061W, strain CKA2, stronger effect = lower value 0.996 | S. cerevisiae deletion strains, locus YOR069W, strain VPS5, stronger effect = lower value 1.07 | S. cerevisiae deletion strains, locus YOR070C, strain gyp1, stronger effect = lower value 1.02 | S. cerevisiae deletion strains, locus YOR080W, strain dia2, stronger effect = lower value 1.02 | S. cerevisiae deletion strains, locus YOR083W, strain WHI5, stronger effect = lower value 1.02 | S. cerevisiae deletion strains, locus YOR106W, strain vam3, stronger effect = lower value 1.01 | S. cerevisiae deletion strains, locus YOR136W, strain idh2, stronger effect = lower value 0.996 | S. cerevisiae deletion strains, locus YOR144C, strain elg1, stronger effect = lower value 0.997 | S. cerevisiae deletion strains, locus YOR184W, strain ser1, stronger effect = lower value 0.973 | S. cerevisiae deletion strains, locus YOR231W, strain MKK1, stronger effect = lower value 0.978 | S. cerevisiae deletion strains, locus YOR265W, strain rbl2, stronger effect = lower value 1.01 | S. cerevisiae deletion strains, locus YOR270C, strain vph1, stronger effect = lower value 1.02 | S. cerevisiae deletion strains, locus YOR290C, strain snf2, stronger effect = lower value 1.01 | S. cerevisiae deletion strains, locus YOR316C, strain cot1, stronger effect = lower value 0.983 | S. cerevisiae deletion strains, locus YPL051W, strain arl3, stronger effect = lower value 1 | S. cerevisiae deletion strains, locus YPL055C, strain LGE1, stronger effect = lower value 1.05 | S. cerevisiae deletion strains, locus YPL078C, strain atp4, stronger effect = lower value 1.01 | S. cerevisiae deletion strains, locus YPL106C, strain sse1, stronger effect = lower value 1.02 | S. cerevisiae deletion strains, locus YPL240C, strain hsp82, stronger effect = lower value 1.02 | S. cerevisiae deletion strains, locus YPL241C, strain CIN2, stronger effect = lower value 1.04 | S. cerevisiae deletion strains, locus YPL256C, strain CLN2, stronger effect = lower value 1.01 | S. cerevisiae deletion strains, locus YPR119W, strain clb2, stronger effect = lower value 0.989 | S. cerevisiae deletion strains, locus YPR141C, strain kar3, stronger effect = lower value 0.993 | S. cerevisiae deletion strains, locus YPR163C, strain tif3, stronger effect = lower value 0.995 | S. cerevisiae deletion strains, locus YPR167C, strain met16, stronger effect = lower value 0.978 | S. cerevisiae deletion strains, strain wtn01, stronger effect = lower value 0.989 | S. cerevisiae strains, strain wild type, stronger effect = lower value 0.992
